Each compound was assayed on DDR2. Conditions: concentration: 1 μM, replicates: in singlicate; n = 1.
In the case of `CCc1nc(-c2cccc(C)c2)c(-c2ccncc2)s1`, the “%Inh” value was 17%.
`COc1cc(OC)cc(-c2cc3cnc(N)nc3nc2NC(=O)NC(C)(C)C)c1` was tested, and the “%Inh” value was 11%.
For `Nc1ncnc2c1ncn2-c1cccc(F)c1` [SKF-97560], the “%Inh” value was 30%.
In the case of `COc1cc2ncn(-c3cc(OCc4ccncc4)c(C(N)=O)s3)c2cc1OC` [GSK336313], the “%Inh” value was 0%.
For `Fc1cccc(CSc2nnc(-c3ccc4c(c3)CCO4)o2)c1`, the “%Inh” value was 16%.
`CCC(=O)c1c(-c2ccccc2)c2cc(Cl)ccc2c(=O)n1Cc1cc(S(C)(=O)=O)n(CCC(C)(C)O)n1` was tested, and the “%Inh” value was 0%.
In the case of `CCn1c(-c2ccoc2)nc2cnccc21` [SB-733887], the “%Inh” value was 14%.
For `CCc1ccc(-c2ccc3c(c2)-c2nn(C)cc2S(=O)(=O)N3C)cc1`, the “%Inh” value was 41%.
For `COc1ccc(-c2coc3ccc(-c4nnc(SCc5cccc(C#N)c5)o4)cc23)cc1`, the “%Inh” value was 3%.
In the case of `COC(=O)c1c(-c2ccccc2)c2cc(C)ccc2c(=O)n1Cc1ccccc1`, the “%Inh” value was 33%.
In the case of `Cl.NS(=O)(=O)c1cccc(Nc2cc(-c3ccc(F)cc3)n[nH]2)c1` [GW824645], the “%Inh” value was 45%.
`COC(=O)c1c(-c2ccccc2)c2cc(Br)ccc2c(=O)n1Cc1ccc(NC(=O)CCC(=O)O)cc1` was tested, and the “%Inh” value was 22%.
`COc1ccc(CNC(=O)NC2CCN(c3ccnc(Nc4ccc(F)cc4)n3)C2)cc1` (centres unmarked) [GSK1379706] was tested, and the “%Inh” value was 63%.
With `CCS(=O)(=O)c1ccc(OC)c(Nc2ncc(-c3ccc(F)cc3)o2)c1.Cl` [GW591947] the “%Inh” value was 4%.
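Note: KINOMEscan kinase panel screen.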
